# Assay results from the supplement of paper PMC4683952.
# Counter-ions that a name gives are not always drawn. About 50 (4%) of roughly 1,200 compounds showed activity. Cut-off read from the data, not from the text of the source: all actives reach 1.3 or more but so do some inactives. This excerpt belongs to a sample that is enriched for actives.
# System: Lgr5 (MarsCy1-Lgr5-EGFP, U2OS)
# Assay: cell-surface Lgr5 expression (SCi1 fluorescence, background-subtracted) relative to WT DMSO (fold of DMSO control); higher = more Lgr5 at the plasma membrane, active = hit call of the paper
# Conditions: U2OS MarsCy1-Lgr5-EGFP stable; treatment time: overnight; 16 µM; library: Johns Hopkins Clinical Compound Library
row,SMILES,cell-surface Lgr5 expression
1,NC(CCC(=O)O)C(=O)O (racemic) [DL-Glutamic acid monohydrate],0.692 (inactive)
2,C=CC(N)CCC(=O)O (stereo not drawn) [Vigabatrin],1.52 (active)
3,NC(=O)N[C@@H](CCC(=O)O)C(=O)O [Carglumic acid (N-Carbamyl-L-Glutamic Acid)],1.08 (inactive)
4,OCc1ccccc1O[C@@H]1O[C@H](CO)[C@@H](O)[C@H](O)[C@H]1O [Salicin],1.17 (inactive)
5,c1ccc(CN(CC2=NCCN2)c2ccccc2)cc1 [Antazoline],1.21 (inactive)
6,CC(C)COCC(CN(Cc1ccccc1)c1ccccc1)N1CCCC1 (stereo not drawn) [Bepridil],1.31 (active)
7,c1ccc(CN(CC2=NCCN2)c2ccccc2)cc1 [Antazoline phosphate salt],1.28 (inactive)
8,Nc1c(Br)cc(Br)cc1CN[C@H]1CC[C@H](O)CC1 [Ambroxol hydrochloride],1.54 (active)
9,O=C1OC(c2ccc(O)cc2)(c2ccc(O[C@@H]3O[C@H](C(=O)O)[C@@H](O)[C@H](O)[C@H]3O)cc2)c2ccccc21 (stereo partly drawn) [Phenolphthalein beta-D-glucuronide sodium salt],1 (inactive)
10,NCCC[C@H](N)C(=O)O [L-Ornithine],0.718 (inactive)
11,[K+].[OH-] [Potassium hydroxide],1.11 (inactive)
12,CN1C(CCl)Nc2cc(Cl)c(S(N)(=O)=O)cc2S1(=O)=O (stereo not drawn) [Methyclothiazide],0.905 (inactive)
13,C=CCSCC1Nc2cc(Cl)c(S(N)(=O)=O)cc2S(=O)(=O)N1 (stereo not drawn) [Althiazide],1.27 (inactive)
14,NS(=O)(=O)c1cc2c(cc1Cl)NC(C(Cl)Cl)NS2(=O)=O (stereo not drawn) [Trichlormethiazide],1.44 (active)
15,CNCC(O)c1ccc(OC(=O)C(C)(C)C)c(OC(=O)C(C)(C)C)c1 (stereo not drawn) [Dipivefrin HCl],1.42 (active)
16,CNC[C@H](O)c1cccc(O)c1 [L-Phenylephrine hydrochloride],0.598 (inactive)
17,CC(C)(C)NCC(O)c1ccc(O)c(CO)c1 (stereo not drawn) [Albuterol (Salbutamol)],1.22 (inactive)
18,CCC(C)C(C(=O)OCC[N+](C)(CC)CC)c1ccccc1 (stereo not drawn) [Valethamate bromide],1.1 (inactive)
19,"CCN(CC)C(=S)S [Ditiocarb (Diethyldithiocarbamic acid sodium, thiocarb)]",1.05 (inactive)
20,O=C(OCC(O)CO)c1ccccc1Nc1ccnc2cc(Cl)ccc12 (stereo not drawn) [Glafenine],1.63 (active)
21,CCN(CC)Cc1cc(Nc2ccnc3cc(Cl)ccc23)ccc1O [Amodiaquin],1.47 (inactive)

row,SMILES,cell-surface Lgr5 expression
1,CCN(CC)CCCC(C)Nc1ccnc2cc(Cl)ccc12 (stereo not drawn) [Chloroquine diphosphate salt],1.53 (inactive)
2,CN(CCO)CC(O)Cn1cnc2c1c(=O)n(C)c(=O)n2C (stereo not drawn) [Xanthinol niacinate (Xanthinol Nicotinate)],1.05 (inactive)
3,"O=Cc1cc(Br)cc(Br)c1O [3,5-Dibromosalicylaldehyde]",1.17 (inactive)
4,CNCCCC12CCC(c3ccccc31)c1ccccc12 [Maprotiline],1.32 (active)
5,CNCCCC1c2ccccc2C=Cc2ccccc21 [Protriptyline],0.38 (inactive)
6,CNCCCN1c2ccccc2CCc2ccccc21 [Desipramine],1 (inactive)
7,COc1cc(C2Oc3cc([C@H]4Oc5cc(O)cc(O)c5C(=O)[C@@H]4O)ccc3OC2CO)ccc1O (stereo partly drawn) [Silibinin],1.08 (inactive)
8,COc1cc(C2Oc3cc([C@H]4Oc5cc(O)cc(O)c5C(=O)[C@@H]4O)ccc3OC2CO)ccc1O (stereo partly drawn) [Silibinin (Silybin)],1.23 (inactive)
9,"Oc1c(Cl)cc(Cl)c2cccnc12 [Chloroxine (5,7-Dichloro-8-hydroxyquinoline)]",0.97 (inactive)
10,Cc1c(N(C)C)c(=O)n(-c2ccccc2)n1C [Aminopyrine (4-Dimethylamino-antipyrine)],1.14 (inactive)
11,Cc1c(N(C)C)c(=O)n(-c2ccccc2)n1C [Aminopyrine (4 Dimethylamino antipyrene)],0.932 (inactive)
12,Cc1cc(OS(=O)(=O)O)c2ccccc2c1OS(=O)(=O)O [Menadiol disulfate disodium salt trihydrate],0.856 (inactive)
13,O=C(O)c1cc(S(=O)(=O)O)ccc1O [Sulfosalicylic acid (5-Sulfosalicylic acid dihydrate)],1.11 (inactive)
14,CNC[C@H](O)c1ccc(O)c(O)c1 [Epinephrine],1.57 (inactive)
15,NC[C@H](O)c1ccc(O)c(O)c1 [Arterenol (Norepinephrine)],1.3 (active)
16,CCC(NC(C)C)C(O)c1ccc(O)c(O)c1 (stereo not drawn) [Isoetharine mesylate],1.19 (inactive)
17,NC[C@H](O)c1ccc(O)c(O)c1 [Norepinephrine],1.26 (inactive)
18,Cc1ncc(CO)c(CN)c1O [Pyridoxamine dihydrochloride],0.999 (inactive)
19,"Cc1ncc(CO)c(CN)c1O [Pyridoxamine, Dihydrochloride]",1.02 (inactive)
20,CCCCc1nc(Cl)c(CO)n1Cc1ccc(-c2ccccc2-c2nnn[nH]2)cc1 [Losartan],0.915 (inactive)
21,C[C@@H]1[C@H](O)[C@@H](C)/C=C/C=C/C=C/C=C/C=C/C=C/C=C/[C@H](O[C@@H]2O[C@H](C)[C@@H](O)[C@H](N)[C@@H]2O)C[C@@H]2O[C@](O)(C[C@@H](O)C[C@@H](O)[C@H](O)CC[C@@H](O)C[C@@H](O)CC(=O)O[C@H]1C)C[C@H](O)[C@H]2C(=O)O [Amphotericin B],0.802 (inactive)

row,SMILES,cell-surface Lgr5 expression
1,C[C@@H]1CCC[C@H](C)N1NC(=O)c1ccc(Cl)c(S(N)(=O)=O)c1 [Clopamide],1.3 (inactive)
2,CC(=O)OCC(=O)[C@@]12OC(C)(C)O[C@@H]1C[C@H]1[C@@H]3CCC4=CC(=O)C=C[C@]4(C)[C@@]3(F)[C@@H](O)C[C@@]12C [Triamcinolone acetonide acetate],1.26 (inactive)
3,CC(=O)O[C@]1(C(C)=O)CC[C@H]2[C@@H]3C=C(Cl)C4=CC(=O)[C@@H]5C[C@@H]5[C@]4(C)[C@H]3CC[C@@]21C [Cyproterone acetate],1.25 (inactive)
4,CC(=O)O[C@]1(C(C)=O)CC[C@H]2[C@@H]3C[C@H](C)C4=CC(=O)C=C[C@]4(C)[C@@]3(F)[C@@H](O)C[C@@]21C [Fluorometholone acetate],1.31 (active)
5,CCCC(=O)O[C@]1(C(=O)CCl)[C@H](C)C[C@@H]2[C@@H]3CCC4=CC(=O)C=C[C@]4(C)[C@]3(F)C(=O)C[C@@]21C [Clobetasone butyrate],1 (inactive)
6,CC(=O)OCC(=O)[C@@]12OC(C)(C)O[C@@H]1C[C@H]1[C@@H]3C[C@H](F)C4=CC(=O)C=C[C@]4(C)[C@@]3(F)[C@@H](O)C[C@@]12C [Fluocinolone acetonide 21-acetate],1.6 (active)
7,CC(=O)OCC(=O)[C@@]1(OC(C)=O)[C@@H](C)C[C@H]2[C@@H]3C[C@H](F)C4=CC(=O)C=C[C@]4(C)[C@@]3(F)[C@@H](O)C[C@@]21C [Diflorasone diacetate],1.67 (active)
8,CCCC(=O)O[C@]1(C(=O)COC(C)=O)CC[C@H]2[C@@H]3C[C@H](F)C4=CC(=O)C=C[C@]4(C)[C@@]3(F)[C@@H](O)C[C@@]21C,1.57 (active)
9,CC(=O)O[C@]1(C(C)=O)CC[C@H]2[C@@H]3C[C@H](C)C4=CC(=O)CC[C@]4(C)[C@H]3CC[C@@]21C [Medroxyprogesterone acetate],1.2 (inactive)
10,COc1cccc2c1C(=O)c1c(O)c3c(c(O)c1C2=O)C[C@@](O)(C(=O)CO)C[C@@H]3O[C@H]1C[C@H](N)[C@@H](O)[C@H](C)O1 [Epirubicin],1.31 (inactive)
11,O=S(=O)([O-])[O-].[Cu+2] [Copper (II) sulfate],1.27 (inactive)
12,CCN1C(=CC=Cc2ccc3ccccc3[n+]2CC)C=Cc2ccccc21 [Quinaldine blue (Pinacyanol chloride)],1.53 (inactive)
13,CCCCNc1ccc(C(=O)OCCOCCOCCOCCOCCOCCOCCOCCOCCOC)cc1 [Benzonatate],1.08 (inactive)
14,O=C(O)c1ccc[n+]([O-])c1 [Oxiniacic acid (nicotinic acid n-oxide)],0.989 (inactive)
15,Cc1ccc(S(=O)(=O)NCl)cc1 [Chloramine-T hydrate],0.672 (inactive)
16,CCC(=O)Oc1ccc(/C(CC)=C(\CC)c2ccc(OC(=O)CC)cc2)cc1 [Diethylstilbestrol dipropionate],0.886 (inactive)
17,"O=P(O)(O)OC1C(OP(=O)(O)O)C(OP(=O)(O)O)C(OP(=O)(O)O)C(OP(=O)(O)O)C1OP(=O)(O)O (stereo not drawn) [Phytic acid, dodecasodium salt hydrate]",0.522 (inactive)
18,Br.N [Ammonium bromide],1.09 (inactive)
19,CC1CCC(NC(=O)N(CCCl)N=O)CC1 (stereo not drawn) [Semustine],1.06 (inactive)
20,C[C@@H]1C/C=C/C=C/C=C/C=C/[C@H](O[C@@H]2O[C@H](C)[C@@H](O)[C@H](N)[C@@H]2O)C[C@@H]2O[C@](O)(C[C@@H](O)C[C@H]3O[C@@H]3/C=C/C(=O)O1)C[C@H](O)[C@H]2C(=O)O [Natamycin (Pimaricin)],0.845 (inactive)
21,O=S(=O)([O-])[O-].O=S(=O)([O-])[O-].[Al+3].[Na+] [Aluminum sodium sulfate],0.71 (inactive)
